This passage reports INHIBITION results from ChEMBL document CHEMBL4513216, “Probing the Open Global Health Chemical Diversity Library for Multistage-Active Starting Points for Next-Generation Antimalarials” (ACS Infect Dis, 2020).

The campaign covered roughly 69,000 compounds. About 8,600 (12%) showed an effect of 50% or more. For the sample, strong results were picked, then their nearest neighbours and some compounds at random.

In this assay the test system is Plasmodium berghei. Nature of the assay: Screen against P. berghei liver stage (PbLuc), transformed with Luciferase, at 10uM. The assay is classed as functional, HepG2. As to conditions: tested at 10 uM.
As for `CC(C)c1nccn1-c1cncc(C2CCCN2Cc2cccnc2)n1` (stereo not drawn), the INHIBITION was found to be 27.6%. The same measure for `CCOC1CCCN(C(=O)c2ccccc2NCc2cccnc2)C1` (stereo not drawn): 16.8%; for `CN(CCNC(=O)c1cccnc1)S(C)(=O)=O`: 30.9%. As to `Cc1nc(CN2CCCC(NCc3ccc4ccccc4c3)C2)no1` (stereo not drawn), the INHIBITION is listed as 41.5%. The result for `CCc1nc(C)sc1CN1CCc2[nH]nc(-c3ccc(F)c(F)c3)c2C1` reads 37.2%; that for `COc1ccc(Cl)cc1C(C(=O)O)N(C)Cc1ccon1` (stereo not drawn), -73.6%. For the compound `Cc1oncc1C(=O)N1CC[C@H]2[C@@H]1CCC(=O)N2c1cccnc1`, the INHIBITION is 18.3%. The result for `CC1CN(C(=O)c2cnn(-c3ccccn3)c2C(C)C)CC(C)(C)O1` (stereo not drawn) reads 51.5%; that for `CC(C)c1n[nH]c(C(=O)Nc2ccnn2C(C)C)c1Br`, 88.5%; that for `CSc1nnc(C2CCN(C(=O)N3CCOCC3)CC2)n1C(C)C`, 40.85%. The result for `Cc1csc(N2CCN(CC(=O)Nc3cccnc3)CC2C)n1` (stereo not drawn) reads 11.9%; that for `COc1ccc(C(=O)NS(=O)(=O)c2cccc(C#N)c2)cc1`, 15.5%. For `Cc1nnc(SCCC(=O)N(C)Cc2c(F)cccc2Cl)[nH]1`, the INHIBITION is recorded as -1.25%.

Take `O=C(O)c1csc(NCCc2ccccc2)n1`: the INHIBITION was 34.2%. The same measure for `Cc1cccc(SC2CCN(Cc3nc(CC4CC4)no3)CC2)c1`: 11.9%. In the case of `Cc1nc(Nc2nnc(C)s2)cc(C2CCCN2C)n1` (stereo not drawn), the INHIBITION is 21.6%. The result for `O=C(NCc1nnc2n1CCC2)c1cccc(Br)c1` reads -57.5%; that for `c1cc(CN2CCOC[C@H]2c2nc(-c3ccncc3)c[nH]2)ccn1`, -7.59%.

Take `CCc1cnc(CNc2cccc3c2CCN(S(=O)(=O)CC)C3)o1`: the INHIBITION is reported as 39.6%.

As to `CNC(=O)c1ccccc1-c1ccc(S(C)(=O)=O)cc1`, the INHIBITION was determined as -19.1%.

With `NC(=O)c1ccc(N2CCCCC2)c(NC(=O)c2ccc(F)cc2Cl)c1`, the INHIBITION was found to be 73.2%. Consider `Cc1ccccc1-n1cc(C2=CCN(CCn3cc[nH]c3=O)CC2)cn1`, for which the INHIBITION turned out to be 69.4%.

As for `Cc1ccccc1CN1CC[C@H]2C[C@H](C(=O)N(C)C)O[C@H]2C1`, the INHIBITION is 19.5%. As for `Cc1nc(N2CCN(c3ccccc3)CC2)c2c(n1)c(C)nn2C`, the INHIBITION is recorded as 25.1%. The result for `O=c1cc(Cn2cncn2)nc2n1CCCN(Cc1ccsc1)C2` reads 12.7%; that for `N#Cc1c(F)cccc1N1CCN(C(=O)Nc2nncs2)CC1`, -7.53%. The same measure for `CC(NCc1ccncc1)c1ccc(N2CCN(C)CC2)c(F)c1` (stereo not drawn): 15.8%; for `CCSCCC(=O)NS(=O)(=O)c1ccc2c(c1)OCCO2`: 41.9%; for `Cc1oc(C)c(C(=O)NCc2cccnc2N(C)C)c1C`: 50.4%. In the case of `CN(c1ccc(C(=O)NCCN2CCOCC2)c(Cl)c1)S(C)(=O)=O`, the INHIBITION is 38.5%.

`CCC[C@@H]1CN(Cc2ccc(C(F)(F)F)nc2)C[C@H]1C(=O)O`: the INHIBITION is given as 37.2%.

`CC(O)(CNC(=O)c1cccnc1-n1cccn1)c1ccco1` (stereo not drawn): the INHIBITION came to 7.39%.

Consider `Cc1nc2c(c(NCCNC(=O)C(C)C)n1)Cc1ccccc1OC2`, for which the INHIBITION is -0.55%. As to `c1ccc(O[C@H]2CO[C@@]3(CCN(Cc4ccc5c(c4)OCO5)C3)C2)nc1`, the INHIBITION came to 71.9%.

`O=C1CC(c2ccccc2)C2(CCN(CC3CC3)CC2)N1` (stereo not drawn): the INHIBITION is given as 31.2%. Regarding `O=C(Cc1ccccn1)N1C[C@H]2CC[C@@H](C1)N(Cc1ccccc1)C2=O`, the INHIBITION stood at -4.86%.

`Cc1ccc(N(C)C2CCN(C(=O)c3n[nH]c4c3CCC4)CC2)nn1`: the INHIBITION amounted to -20.3%. For the compound `Cc1nnc(N2CC[C@H]3C[C@@H](C(=O)N4CCCC4)O[C@H]3C2)s1`, the INHIBITION is -0.388%. The same measure for `CC(C)c1nnc(NC(=O)Cc2ccc(F)cc2)[nH]1`: 51.1%.

Regarding `CCC1CN(C(=O)c2ncccc2O)CCC(=O)N1Cc1ccccc1` (stereo not drawn), the INHIBITION is reported as 7.43%.

As to `CNC(=O)CCCNCc1c(C)nn(CC(C)C)c1N(C)C`, the INHIBITION was determined as 53.3%.

Regarding `OC1(CN2CCCC2)COCCN(c2cc(C(F)(F)F)ccn2)C1` (stereo not drawn), the INHIBITION was determined as -16%. The same measure for `Cc1cnn(CCNCC(O)COc2ccc3ccccc3c2)c1` (stereo not drawn): 17.4%; for `Cc1csc(CNC(=O)NC(C)c2ccc3c(c2)OCCO3)n1` (stereo not drawn): 44.9%; for `CCN(CC)C(CNS(=O)(=O)c1ccc(C(N)=O)cc1)c1ccco1` (stereo not drawn): 54.3%.

With `CC(C)N(CC(N)=O)Cc1csc(C(C)(C)C)n1`, the INHIBITION is reported as -7.31%. `Cc1ccc(CN2CC[C@H]3C[C@H](C(=O)N4CCCO4)O[C@@H]3C2)o1`: the INHIBITION is 38.5%.

Regarding `CN(C)CCNC(=O)c1sc2ccccc2c1C1CCC(CN)CC1` (stereo not drawn), the INHIBITION is on record as -77.3%. The result for `NC(=O)COc1ccc(CNCc2ccc(F)c(F)c2)cc1` reads -33.2%; that for `O=C(CC1[C@H]2CN(C(=O)CO)C[C@@H]12)Nc1cccnc1` (stereo partly drawn), 42.6%. The same measure for `CNc1nc2c(c(C(=O)N3CCCC3)n1)CN(C(=O)C1CCCC1)CC2`: 43.4%. Regarding `Cc1nn(C)c(Cl)c1C1CCCN1Cc1nnc(C2CC2)o1` (stereo not drawn), the INHIBITION is given as -31.1%.

As to `Cc1ccccc1CN1CCN(C(=O)c2cnc(C3CC3)[nH]c2=O)CC1`, the INHIBITION is listed as 27.5%.
